Screening results (PubChem BioAssay)
D1 antag = Antagonist of Human D 1 Dopamine Receptor: qHTS | D(1A) dopamine receptor (Homo sapiens), P21728 | HEK293 TREx D1 cells, calcium flux, dopamine EC80; active compounds read low | activity change, negative = inhibition, % at 10 µM | actives 3.2% (n = 360,000) | AID 504652, 2011; in the data active = activity change below about -30%; also: % is scaled to controls: 0 for no effect and ±100 for the full control effect
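Compound effects on dopamine-evoked calcium signalling were measured in tetracycline-induced HEK293 Trex D1 cells. Dopamine at EC80 followed a 180 s compound pre-read, and fluorescence was tracked kinetically for 180 s more.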
DRD3 agonist = qHTS of D3 Dopamine Receptor Agonist: qHTS. max activation, %. D3R DiscoveRx beta-arrestin cells, luminescence, 90 min. actives 0.58% (n = 410,000); in the data active = max activation above about 30%; also: 0% is about no effect
Target sequence (P35462 whole entry, looked up): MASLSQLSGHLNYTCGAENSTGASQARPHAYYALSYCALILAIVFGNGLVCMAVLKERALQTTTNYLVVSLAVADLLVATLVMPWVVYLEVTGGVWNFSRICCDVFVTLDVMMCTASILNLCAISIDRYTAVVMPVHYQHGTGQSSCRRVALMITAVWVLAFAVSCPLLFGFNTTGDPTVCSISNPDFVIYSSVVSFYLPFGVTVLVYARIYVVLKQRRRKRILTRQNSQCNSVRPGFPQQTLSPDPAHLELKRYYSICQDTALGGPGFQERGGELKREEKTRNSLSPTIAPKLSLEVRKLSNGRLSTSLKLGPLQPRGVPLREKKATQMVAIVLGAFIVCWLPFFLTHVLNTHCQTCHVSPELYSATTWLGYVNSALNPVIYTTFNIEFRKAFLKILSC
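Cells at 1500/well, incubated overnight, then treated with pinned compounds (dopamine as control) for 90 min at 37 degrees C. DiscoveRx reagent added for 30 - 60 minutes at room temperature; luminescence read.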
D1 PAM = Potentiators of Human D1 Dopamine Receptor: qHTS. potentiation, % at 10 µM. actives 0.036% (n = 360,000). D(1A) dopamine receptor (Homo sapiens), P21728. AID 504651, 2011. HEK293 TREx D1 cells, calcium flux, dopamine EC20 potentiation; in the data active = potentiation above about 30%; also: 0% is about no effect
D1 ag = Allosteric Agonists of the Human D1 Dopamine Receptor: qHTS; D(1A) dopamine receptor (Homo sapiens), P21728; HEK293 T-REx D1 cells, calcium flux, agonist mode; AID 504660, 2011; activation, % at 2 µM; actives 1% (n = 360,000); in the data active = activation above about 30%; also: 0% is about no effect
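Tetracycline-induced HEK293 TREx D1 cells, force-coupled to calcium signalling, were dye-loaded with a no-wash calcium kit. Compound was pin-added after a 10 s baseline. Fluorescence was read kinetically at 1 cycle/s for 180 s, with calcium rises flagged as agonism.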
D3 antag = qHTS of D3 Dopamine Receptor Antagonist: qHTS | D(3) dopamine receptor (Homo sapiens), P35462 | D3R cells, DiscoveRx beta-arrestin luminescence, antagonist mode; active compounds read low | max response, negative = inhibition, % | AID 652054, 2013 | actives 2.5% (n = 360,000); in the data active = max response below about -50%; inconclusive = no clear call, values can overlap the other calls; also: % is scaled to controls: 0 for no effect and ±100 for the full control effect
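Cells expressing the human receptor were seeded at 1500 cells/well, incubated overnight at 37 degrees C in 5% CO2, then exposed to library compounds with dopamine controls for 90 minutes at 37 degrees C before luminescent detection.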
Numbers without * were called inactive; ? = inconclusive; · = no result given. Only some compounds are listed: those with a hit (about 6% of all), similar ones and a draw of the others.

SMILES | D1 antag | DRD3 agonist | D1 PAM | D1 ag | D3 antag
Cc1ccc2c(c1)c1c3n2CCCNC3CCC1 (configuration not stated) | -16 | 12 | -8 | 20 | -15
CCN(CC)c1nc2c(S(=O)(=O)c3cccc(Cl)c3)nnn2c2ccsc12 | -40* | -5 | -6 | 4 | ·
COc1ccc(Cn2ncc3c4sc(C)cc4n(C)c3c2=O)cc1F | -13 | · | 5 | 0 | ·
COC(=O)C1CCN(CCCOc2ccc(CN3CCN(c4ccc([N+](=O)[O-])cc4)CC3)cc2)CC1 | -15 | 32* | 3 | 11 | ?
c1ccc2c(C[C@@H]3CNCCN3CC3CCCCC3)cccc2c1 | 3 | -7 | 4 | 116* | 7
Cc1ccccc1-c1n[nH]nc1C1=CC(=O)C[C@H](c2ccc(F)cc2)C1 | · | -9 | · | · | 0
CC(C)(C)NC(=O)C(c1ccnc2ccccc12)n1c(=O)c(-c2ccco2)nc2ccccc21 (configuration not stated) | · | 10 | · | · | -5
CCOC(=O)C1CCN(Cc2cn[nH]c2-c2ccc(C)cc2)CC1 | 3 | -5 | 8 | 1 | 7
O=C(CCc1ccc(S(=O)(=O)N2CCOCC2)cc1)OCc1nc2ccccc2s1 | -9 | 1 | 2 | 33* | 5
O=c1[nH]c2ccccc2c(O)c1-[n+]1ccccc1 | -1 | 32* | -4 | 3 | -18
O=C(NC1CCN(Cc2ccccc2)CC1)c1ccc(Cn2c(=S)[nH]c3ccc(N4CCOCC4)cc3c2=O)cc1 | 25 | -12 | -4 | 1 | -71*
CC(C)Cn1c(=S)[nH]c2cc(C(=O)NCc3ccccc3F)ccc2c1=O | -33* | -3 | -6 | 14 | 0
O=C(NCC(c1cccs1)N1CCOCC1)c1cc(-c2ccc(F)cc2)nc2ccccc12 (configuration not stated) | 5 | -13 | 4 | 3 | -69*
CCOC(=O)N1CCN(C(=O)c2cccc(NC(=O)c3ccco3)c2)CC1 | -63* | -11 | -7 | 3 | -8
CCCCN(C)C(=O)c1ccc(Nc2nc(C(N)Cc3ccc(C(F)(F)F)cc3)cs2)nc1 (configuration not stated) | · | 9 | · | · | -7
Cc1ccc(N2CCN(C(=O)c3c(C)oc4nc(C)nc(N5CCCC5)c34)CC2)c(C)c1 | -2 | -1 | 2 | 1 | ·
O=C(CCC(=O)N1CCN(c2cccc(Cl)c2)CC1)N1CCN(c2ccccc2)CC1 | -22 | 6 | 5 | 15 | 1
O=C(CN1CCC(C(O)(c2ccccc2)c2ccccc2)CC1)Nc1ccccc1 | -3 | -23 | -10 | 13 | -25
CCc1nc2ccc(C(=O)NCc3ccc4c(c3)OCO4)cn2c1N(CC)Cc1cccc(Br)c1 | · | -1 | · | · | 8
COc1cc(CNCCc2ccccc2)cc(Br)c1OCC(=O)Nc1ccccc1C | -16 | 26 | -3 | 51* | -23
Cc1ccc(NC(=O)c2cc(-c3ccccc3)nn2-c2ccccc2)cc1 | 0 | -19 | -2 | 5 | 0
COc1ccc2cc(/C=N/NC(=O)CN(c3ccccc3C)S(=O)(=O)c3ccccc3)c(Cl)nc2c1 | 4 | 21 | 2 | 3 | -6
CCN1C(=O)C(CC(=O)Nc2ccc(OC)cc2)N(CCCN2CCN(c3ccc(F)cc3)CC2)C1=S (configuration not stated) | -43* | -32 | -6 | 11 | -12
CC1=CC(C)(C)NC(=S)N1c1cc(C)cc(C)c1 | -51* | 7 | 3 | -3 | 3
CC(C)(C)c1ccc(OCCN2CCCC2)cc1 | 0 | -20 | -2 | 18 | -94*
SMILES | D1 antag | DRD3 agonist | D1 PAM | D1 ag | D3 antag
CCOC(=O)C1(Cc2ccc(OC)cc2)CCN(C(=O)c2cc(C)on2)CC1 | -33* | -2 | 3 | 4 | -20
Cn1c(Sc2ccc(C(=O)O)cc2[N+](=O)[O-])nnc1-c1ccccc1 | -2 | -16 | -5 | 2 | -2
O=C(NC1CCCCC1)N(Cc1nc2ccccc2c(=O)[nH]1)C1CCCC1 | -64* | -11 | 5 | 0 | -22
CCCn1ncc([C@@H]2C[C@H]3CN(Cc4cccc(Cl)c4)C(=O)[C@]34CCCN24)c1C | -31* | -4 | 0 | 0 | -10
Cc1ccc(Cn2nc(C)c(NC(=O)C3(C)CC3(Br)Br)c2C)cc1 (configuration not stated) | -38* | 3 | -4 | 0 | -4
Nc1ncnc2c1ncn2[C@@H]1O[C@H](CNC(=O)[C@@H](N)Cc2ccccc2)[C@@H](O)[C@H]1O | · | 5 | · | · | 40
COc1ccccc1CN1CCN(S(=O)(=O)c2ccccc2)CC1 | -7 | -3 | -6 | -2 | -68*
CCOc1cc(CN2CCN(c3cccc(C(F)(F)F)c3)CC2)ccc1O | -8 | -15 | -4 | 6 | -86*
